Data as given in PubChem BioAssay AID588763 (NMMLSC, 2011).
Entries with a potency or affinity are not part of this list. Calls of active or inactive are those of the source. The rule behind the calls is not given here.

Molecular target: Beta-2 adrenergic receptor (Homo sapiens) (UniProt P07550)
Assay: beta2AR agonists driving receptor internalization, dose response, cell-based, FAP fluorogen, flow cytometry, cherry pick 1 (AID 588763)
Conditions: AM2.2-beta2AR cells, 90 min; series mostly up to 33 µM; activation (receptor internalization): at the top concentration

Chain of Beta-2 adrenergic receptor (Homo sapiens) (P07550 whole entry, looked up): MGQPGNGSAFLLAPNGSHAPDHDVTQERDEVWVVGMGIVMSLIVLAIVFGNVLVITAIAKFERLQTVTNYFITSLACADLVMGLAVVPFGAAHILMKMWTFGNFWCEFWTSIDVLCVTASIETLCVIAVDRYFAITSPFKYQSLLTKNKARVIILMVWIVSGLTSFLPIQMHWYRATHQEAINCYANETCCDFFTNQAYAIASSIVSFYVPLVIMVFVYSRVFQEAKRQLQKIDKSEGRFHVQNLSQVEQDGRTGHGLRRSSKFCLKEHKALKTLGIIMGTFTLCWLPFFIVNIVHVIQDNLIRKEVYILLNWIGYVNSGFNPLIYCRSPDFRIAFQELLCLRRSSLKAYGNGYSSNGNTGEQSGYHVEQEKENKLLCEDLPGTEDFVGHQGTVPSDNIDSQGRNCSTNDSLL

Activation (receptor internalization), inactive:
COc1ccccc1N1CCN(C(=O)CN(C)S(=O)(=O)c2cc(C)ccc2OC)CC1 77.6%
CCOc1cc(/C=C2\CN(C)C/C(=C\c3ccc(O)c(OCC)c3)C2=O)ccc1O 72.9%
Cc1cc(S(=O)(=O)N2CCOCC2)ccc1OCC(=O)Nc1ccccc1F -7.22%
Cc1cc(S(=O)(=O)N2CCOCC2)ccc1OCC(=O)Nc1ccccc1C(F)(F)F 4.85%
COc1ccc(-c2nc3c4ccccc4ccn3c2CN2CCOCC2)cc1OC -4.07%
COc1cccc(CN2CCC(Oc3ccc(C(=O)N4CCCCC4)cc3)CC2)c1 2.46%
COc1ccc(C(=O)Nc2nc3cc4c(cc3s2)OCCO4)c(OC)c1 61.6%
N=c1n(CC(=O)c2ccc([N+](=O)[O-])cc2)c2ccccc2n1Cc1ccccc1 101%
COc1ccc(Cn2nc(-c3ccccc3)c(N3CCCCC3)cc2=O)cc1 16.6%
COc1cccc(OC)c1C(=O)Nc1ccc(NC(=O)c2ccco2)cc1 -20%
CC(C)NCC(O)c1cc(O)cc(O)c1 (stereo not drawn) 23.2%
Cc1cnn(-c2nc(-c3ccccc3)cc(-c3ccccc3)n2)c1 107%
CN(C)c1ccc(-c2nnn(CC(=O)Nc3ccccc3N3CCOCC3)n2)cc1 0.33%
N=c1n(Cc2ccc(Cl)cc2)c2ccccc2n1CC(O)COc1ccccc1 (stereo not drawn) 88.3%
Cn1nnnc1Sc1ncnc2scc(-c3cc4ccccc4o3)c12 106%
COC(=O)c1ccccc1NC(=O)Cn1nnc(-c2ccc(OC)cc2)n1 -4.84%
CCCC(=O)N1CCN(c2ccc(NC(=O)c3ccc([N+](=O)[O-])o3)cc2Cl)CC1 31%
COc1ccc(NC(=O)Cn2nnc(-c3ccccc3NC(=O)C3CC3)n2)cc1 -26.4%
COc1ccc(C)cc1S(=O)(=O)N(C)CC(=O)N1CCN(c2ccccc2)CC1 -0.827%
Cc1ccc(-c2nnc(SCc3nc4ccccc4[nH]3)n2Cc2ccco2)cc1 -2.47%
CC(=O)c1ccc(NC(=O)c2ccc3c(Cl)c4c(nc3c2)CCCC4)cc1 94.8%
CCN(CC)S(=O)(=O)c1cc(C(=O)Nc2cc(Cl)ccc2N2CCN(C)CC2)ccc1Cl 24.4%
CC(C)CNc1ncnc2c1sc1nc(N3CCOCC3)c3c(c12)CC(C)(C)OC3 -1.37%
c1ccc(-c2nnc(SCc3nc4ccccc4[nH]3)n2Cc2ccco2)cc1 -6.19%
N=c1n(CC(=O)c2ccc([N+](=O)[O-])cc2)c2ccccc2n1Cc1ccc(Cl)cc1 103%
COc1ccc(Cl)cc1NC(=O)COc1ccc(S(=O)(=O)N2CCOCC2)cc1C 20.1%
CC(NCCc1ccc(O)cc1)C(O)c1ccc(O)cc1 (stereo not drawn) -3.89%
O=C(COc1ccc(S(=O)(=O)N2CCCCC2)cc1)Nc1ccccc1F -6.13%
COC(=O)c1ccccc1NC(=O)COc1ccc(S(=O)(=O)N2CCCC2)cc1C 6.72%

outcome, inactive:
COc1ccc(OC)c(S(=O)(=O)N(C)CC(=O)N2CCN(c3ccc(F)cc3)CC2)c1
CN(CC(=O)N1CCN(c2ccc(F)cc2)CC1)S(=O)(=O)c1ccc(F)cc1
COc1ccccc1CNC(=O)CCn1c(=O)[nH]c2ccsc2c1=O
COc1ccc(OC)c(S(=O)(=O)N(C)CC(=O)N2CCN(c3cccc(Cl)c3)CC2)c1
